Results taken from PubChem BioAssay AID652054 (National Center for Advancing Translational Sciences (NCATS), 2013).
About 9,100 (2.5%) of roughly 360,000 compounds were called active. Not shown: some 4% with an inconclusive outcome. Rule as the data show it: active = max response below about -50%; inconclusive = no clear call, values can overlap the other calls; inactive = above that. Only a selection was taken, and actives are over-represented in it overall.

Each molecule was assayed against D(3) dopamine receptor (Homo sapiens) (UniProt P35462) (assay: qHTS of D3 Dopamine Receptor Antagonist: qHTS). Settings: D3R cells, DiscoveRx beta-arrestin luminescence, antagonist mode; hits give low values.
D(3) dopamine receptor (Homo sapiens), sequence (P35462 whole entry, looked up): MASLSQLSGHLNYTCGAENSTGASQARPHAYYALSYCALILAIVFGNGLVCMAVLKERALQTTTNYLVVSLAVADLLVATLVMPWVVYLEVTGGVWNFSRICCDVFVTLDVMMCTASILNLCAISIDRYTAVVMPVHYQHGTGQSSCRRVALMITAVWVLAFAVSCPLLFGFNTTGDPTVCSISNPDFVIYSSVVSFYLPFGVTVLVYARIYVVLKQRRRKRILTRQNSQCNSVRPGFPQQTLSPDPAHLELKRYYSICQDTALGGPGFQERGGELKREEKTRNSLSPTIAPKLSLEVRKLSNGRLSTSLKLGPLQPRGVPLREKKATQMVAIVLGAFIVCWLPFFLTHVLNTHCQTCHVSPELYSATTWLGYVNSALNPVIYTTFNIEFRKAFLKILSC
In short: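 Cells expressing the human receptor were seeded at 1500 cells/well, incubated overnight at 37 degrees C in 5% CO2, then exposed to library compounds with dopamine controls for 90 minutes at 37 degrees C before luminescent detection.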
% is scaled to controls: 0 for no effect and ±100 for the full control effect.

Max response, negative = inhibition, inactive:
CCc1nc2ccc(C(=O)NC3CCN(Cc4ccccc4)CC3)cn2c1N(C)CCN1CCOCC1 14%
CCOC(=O)c1c(S(=O)(=O)NCC(=O)Nc2ccc(C)cc2)c(C)n(C)c1C -0.327%
O=C(NCC1CCCO1)c1ccc(S(=O)(=O)Nc2ccc(F)cc2)cc1 (stereo unspecified) -12.1%
Clc1cccc(Cl)c1OCCOCCNCc1ccccc1 43.5%
O=C(/C=C/NNC(=O)c1cccc(Br)c1)c1ccccc1 0%
COc1cc(CCN=Cc2ccccc2O)c([N+](=O)[O-])cc1OC 2.41%
CCCC(=O)N1CCC1(C)C(=O)Nc1ccc(-n2cncn2)cc1 (stereo unspecified) -18.5%
O=C(NNC(=O)c1ccccc1O)c1ccccc1O 5.67%
CCNC(=O)C1CCCN(C(=O)c2cc(F)ccc2C)CC1 (stereo unspecified) 15.3%
CCN1C(=NCc2ccc(OC)cc2)N[C@@H](CCc2ccccc2)[C@H](C(=O)NCc2ccc(OC)cc2)[C@H]1C 4.01%
COc1cccc(CN(C)CC(O)COC(c2ccccc2)c2ccccc2C)c1 (stereo unspecified) -10.2%
COc1ccccc1NC(=S)N1CCN(C(c2ccccc2)c2ccccc2)CC1 -5.17%
O=C(CSc1ccc(Cl)cc1)NC1CC1 20.3%
CCN(CC)CCCNC(=O)c1cc(-c2cccc(Cl)c2)on1 -19.8%
C#Cc1ccc(NC(=O)C2(C)CCN2C(=O)Cc2ccc(-c3ccccc3)cc2)cc1 (stereo unspecified) 4.18%
COc1ccc(NC(=O)C2Cc3c(-c4ccc5c(c4)OCO5)ccnc3O2)cn1 (stereo unspecified) -19.8%
O=C(Cn1cc(-c2nnnn2-c2ccc(Cl)cc2)c(=O)c2ccccc21)c1ccccc1 36.4%
CC(C)CN1CCC1(C)C(=O)Nc1ccc(OC(F)F)cc1 (stereo unspecified) 12.7%
C#CCOCCOCCOCCNc1nc(N2CCN(C(=O)[C@H](C(C)C)n3cc(CCO)nn3)CC2)nc(N2CCN(C(=O)[C@H](C(C)C)n3cc(CCO)nn3)CC2)n1 8.41%
COc1ccc(-n2cc(CN(C)Cc3n[nH]c(=O)[nH]3)c(-c3cccc(F)c3)n2)cc1 0.876%

Max response, negative = inhibition, active:
O=C(O)c1ccc(NS(=O)(=O)c2cccc3nsnc23)cc1 -88.2%
c1ccc(-c2nccc(-c3ccc(-n4cnc5ccccc54)cc3)n2)nc1 -53.4%
Cc1ccc(Cc2cnc(N)s2)o1 -53.2%
Cc1nn(C)cc1C(=O)NNC(=S)Nc1ccc(Cl)cc1 -63.2%
O=C(CSc1c2c(nc3ccc(Cl)cc13)CCCC2)NCc1ccco1 -79.5%
Cc1c(C(=O)NCC(c2ccco2)N2CCCC2)oc2ccc(Cl)cc12 (stereo unspecified) -65.1%
